Binding signal data for five sequences are collected here from paper PMC8384837, “Expanding the binding specificity for RNA recognition by a PUF domain”.

Changes are numbered by the printed parent chain.

Assay in all cases: yeast three-hybrid, YBZ-1, SC-Leu-His + 0.5 mM 3-AT, 4 days
What all share (settings): tags: N-Gal4 AD-HA kept; label: inside an RPR1-promoter hybrid RNA with tandem MS2 sites; ssRNA

The target in one experiment is PUM1 PUF domain R4-EHG (Homo sapiens, UniProt Q14671 828-1176, N971E;Q975G). Put shortly:
(§1)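 Pumilio-1 PUF domain libraries, randomized (NNK) at the three base-contacting residues of each repeat, were co-expressed with matching RNA elements from a centromeric plasmid in strain YBZ-1 (LexA–MS2 coat fusion, HIS3 reporter). Transformants were plated on SC-Leu (input) and SC-Leu-His + 0.5 mM 3-AT (selection) for four days, and repeat regions were PCR-amplified and Illumina-sequenced. The interaction score is the log2 change in variant frequency from input to selection, with pseudocount 1 where absent.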

The target in the next experiment is PUM1 PUF domain R4-SRG (Homo sapiens, UniProt Q14671 828-1176, N971S;H972R;Q975G). Put shortly:
as §1

The next experiment addresses PUM1 PUF domain R4-FNM (Homo sapiens, UniProt Q14671 828-1176, N971F;H972N;Q975M). Put shortly: as §1
The next experiment has as its target PUM1 PUF domain R3-SCP (Homo sapiens, UniProt Q14671 828-1176, C935S;R936C;Q939P). Summed up: as §1
The next experiment deals with PUM1 PUF domain R3-RVN (Homo sapiens, UniProt Q14671 828-1176, C935R;R936V;Q939N). Put shortly:
as §1

A further experiment has as its target PUM1 PUF domain R3-FRR (Homo sapiens, UniProt Q14671 828-1176, C935F;Q939R). Summed up:
as §1

The target of a further experiment is PUM1 PUF domain R3-GIR (Homo sapiens, UniProt Q14671 828-1176, C935G;R936I;Q939R). Summed up:
as §1

A further experiment concerns the target PUM1 PUF domain R3-RPD (Homo sapiens, UniProt Q14671 828-1176, C935R;R936P;Q939D). Put shortly: as §1
The target in a further experiment is PUM1 PUF domain R7-RRH (Homo sapiens, UniProt Q14671 828-1176, S1079R;N1080R;E1083H). Summed up:
as §1

The target in the next experiment is T1, PUM1 PUF domain R6-VFK (Homo sapiens, UniProt Q14671 828-1176, N1043V;Y1044F;Q1047K).
T1 sequence: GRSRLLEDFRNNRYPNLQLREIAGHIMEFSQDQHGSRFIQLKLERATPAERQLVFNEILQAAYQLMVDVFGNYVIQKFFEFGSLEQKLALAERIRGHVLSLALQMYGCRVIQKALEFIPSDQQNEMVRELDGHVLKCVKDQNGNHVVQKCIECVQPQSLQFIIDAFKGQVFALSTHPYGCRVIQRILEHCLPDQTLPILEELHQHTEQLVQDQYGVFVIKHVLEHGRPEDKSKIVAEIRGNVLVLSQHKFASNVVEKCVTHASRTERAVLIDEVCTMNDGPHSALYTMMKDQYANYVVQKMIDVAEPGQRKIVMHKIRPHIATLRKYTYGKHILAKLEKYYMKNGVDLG
Summed up: as §1

For the next experiment, the target named is PUM1 PUF domain R3-TRC (Homo sapiens, UniProt Q14671 828-1176, C935T;Q939C). Put shortly: as §1
For another experiment, the target named is PUM1 PUF domain R5-LHD (Homo sapiens, UniProt Q14671 828-1176, C1007L;R1008H;Q1011D). Summed up:
as §1

For another experiment, the target named is T2, PUM1 PUF domain R6-SFK (Homo sapiens, UniProt Q14671 828-1176, N1043S;Y1044F;Q1047K).
T2 sequence: T1 sequence with V216S
Summed up: as §1

The target of the next experiment is PUM1 PUF domain R3-LYI (Homo sapiens, UniProt Q14671 828-1176, C935L;R936Y;Q939I). Summed up: as §1
The next experiment addresses PUM1 PUF domain R4-RMQ (Homo sapiens, UniProt Q14671 828-1176, N971R;H972M). Put shortly: as §1

Turning to “GGCUAGAACUAGUGGAUCCCCCGGCGCCCGGCGGCUCGAGCCCGGGUAAGUGUACAUAGUCUGCAUGCCGCCGGGCGCCAUGCCUGCAGGUCGACUCUAGAAAACAUG”, the figures for the binding signal with PUM1 PUF domain R4-EHG, in the experiment with PUM1 PUF domain R4-SRG and in the experiment with PUM1 PUF domain R4-FNM were 2.82 log2 enrichment (interaction score), 0.54 log2 enrichment (interaction score) and 2.87 log2 enrichment (interaction score), respectively.
For “GGCUAGAACUAGUGGAUCCCCCGGCGCCCGGCGGCUCGAGCCCGGGUAAGUGUAUAUAGUCUGCAUGCCGCCGGGCGCCAUGCCUGCAGGUCGACUCUAGAAAACAUG”, the binding signal in the experiment with PUM1 PUF domain R4-SRG was 1.37 log2 enrichment (interaction score); with PUM1 PUF domain R4-FNM, 3.46 log2 enrichment (interaction score).
For the sequence “GGCUAGAACUAGUGGAUCCCCCGGCGCCCGGCGGCUCGAGCCCGGGUAAGUGUAAUUAGUCUGCAUGCCGCCGGGCGCCAUGCCUGCAGGUCGACUCUAGAAAACAUG”, the binding signal was 3.31 log2 enrichment (interaction score) with PUM1 PUF domain R3-SCP; 4.09 log2 enrichment (interaction score) in the experiment with PUM1 PUF domain R3-RVN; 2.42 log2 enrichment (interaction score) in the experiment with PUM1 PUF domain R3-FRR; 1.55 log2 enrichment (interaction score) in the experiment with PUM1 PUF domain R3-GIR; 3.79 log2 enrichment (interaction score) with PUM1 PUF domain R3-RPD.
With “GGCUAGAACUAGUGGAUCCCCCGGCGCCCGGCGGCUCGAGCCCGGGUAAGUCUAAAUAGUCUGCAUGCCGCCGGGCGCCAUGCCUGCAGGUCGACUCUAGAAAACAUG”, the binding signal in the experiment with PUM1 PUF domain R7-RRH was 4.29 log2 enrichment (interaction score).
Consider “GGCUAGAACUAGUGGAUCCCCCGGCGCCCGGCGGCUCGAGCCCGGGUAAGUGUAAAUAGUCUGCAUGCCGCCGGGCGCCAUGCCUGCAGGUCGACUCUAGAAAACAUG”, for which the binding signal was 2.3 log2 enrichment (interaction score) with PUM1 PUF domain R4-EHG; 4.42 log2 enrichment (interaction score) with PUM1 PUF domain R4-SRG; 3.04 log2 enrichment (interaction score) in the experiment with PUM1 PUF domain R6-VFK; 3.26 log2 enrichment (interaction score) with PUM1 PUF domain R3-TRC; 3.18 log2 enrichment (interaction score) with PUM1 PUF domain R5-LHD; 6.49 log2 enrichment (interaction score) in the experiment with PUM1 PUF domain R6-SFK. Besides, the binding signal with PUM1 PUF domain R3-LYI is 4.35 log2 enrichment (interaction score); with PUM1 PUF domain R4-RMQ it was 3.34 log2 enrichment (interaction score).
